Laboratory results reported in PubChem BioAssay AID1159580 (chemical genetic matrix, 2015).
Where “and” joins values, the source holds several entries; their conditions need not be identical. Identical values can stand only once. Hit rate of the full screen: of about 5,500 compounds, about 2,000 (36%) were called active. Another 18% or so got no clear call; they are omitted. Rule as the data show it: active = normalized growth mostly below about 0.91 (no sharp cut-off); inconclusive = no clear call, values can overlap the other calls; inactive = mostly above about 0.92. Some of the results follow.

Assay: chemical genetic growth profiling, strain panel (AID 1159580);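 also: tested at 20 µM; growth read once vehicle control cultures reached saturation at 30 °C; 1 = growth at the plate median or of vehicle wells; lower values mean less growth of the strain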
Settings: growth OD

Measured: normalized growth

CCC1(C)CC(=O)NC1=O (stereo unspecified)
inactive: S. cerevisiae deletion strains, locus YJR075W, strain HOC1, active compounds read low 1.01 | S. cerevisiae deletion strains, locus YKL009W, strain mrt4, active compounds read low 1.03 | S. cerevisiae deletion strains, locus YKL068W, active compounds read low 1.01 | S. cerevisiae deletion strains, locus YKL085W, strain MDH1 (second series), active compounds read low 1.01 | S. cerevisiae deletion strains, locus YKL085W, strain MDH1, active compounds read low 1.01 | S. cerevisiae deletion strains, locus YKL160W, strain elf1, active compounds read low 0.992 | S. cerevisiae deletion strains, locus YKL190W, strain CNB1, active compounds read low 1.02 | S. cerevisiae deletion strains, locus YKR001C, strain vps1, active compounds read low 1.01 | S. cerevisiae deletion strains, locus YKR026C, strain gcn3, active compounds read low 0.979 | S. cerevisiae deletion strains, locus YKR091W, strain srl3, active compounds read low 0.972 | S. cerevisiae deletion strains, locus YLL001W, strain dnm1, active compounds read low 0.967 | S. cerevisiae deletion strains, locus YLL026W, active compounds read low 0.98 | S. cerevisiae deletion strains, locus YLL041C, strain sdh2, active compounds read low 0.995 | S. cerevisiae deletion strains, locus YLR027C, strain aat2, active compounds read low 0.975 | S. cerevisiae deletion strains, locus YLR039C, strain RIC1, active compounds read low 1.03 | S. cerevisiae deletion strains, locus YLR058C, strain SHM2, active compounds read low 1.02 | S. cerevisiae deletion strains, locus YLR102C, strain apc9, active compounds read low 1.01 | S. cerevisiae deletion strains, locus YLR113W, strain HOG1, active compounds read low 0.966 | S. cerevisiae deletion strains, locus YLR221C, strain rsa3, active compounds read low 0.987 | S. cerevisiae deletion strains, locus YLR258W, strain gsy2, active compounds read low 0.968 | S. cerevisiae deletion strains, locus YLR262C, strain YPT6 (second series), active compounds read low 0.977 | S. cerevisiae deletion strains, locus YLR262C, strain YPT6, active compounds read low 1.04 | S. cerevisiae deletion strains, locus YLR268W, strain sec22, active compounds read low 1.02 | S. cerevisiae deletion strains, locus YLR320W, strain mms22, active compounds read low 0.978 | S. cerevisiae deletion strains, locus YLR330W, strain CHS5, active compounds read low 1.01 | S. cerevisiae deletion strains, locus YLR342W, strain FKS1 (second series), active compounds read low 1.02 | S. cerevisiae deletion strains, locus YLR342W, strain FKS1, active compounds read low 0.988 | S. cerevisiae deletion strains, locus YLR357W, strain rsc2, active compounds read low 0.965 | S. cerevisiae deletion strains, locus YLR370C, strain arc18, active compounds read low 0.981 | S. cerevisiae deletion strains, locus YLR371W, strain rom2, active compounds read low 1.02 | S. cerevisiae deletion strains, locus YLR384C, strain iki3, active compounds read low 0.969 | S. cerevisiae deletion strains, locus YLR418C, strain cdc73, active compounds read low 1.02 | S. cerevisiae deletion strains, locus YML016C, strain PPZ1, active compounds read low 1.01 | S. cerevisiae deletion strains, locus YML032C, strain rad52, active compounds read low 1.01 | S. cerevisiae deletion strains, locus YML120C, strain ndi1, active compounds read low 0.977 | S. cerevisiae deletion strains, locus YML124C, strain tub3, active compounds read low 1.02 | S. cerevisiae deletion strains, locus YMR058W, strain fet3, active compounds read low 0.969 | S. cerevisiae deletion strains, locus YMR078C, strain ctf18, active compounds read low 1.02 | S. cerevisiae deletion strains, locus YMR125W, strain sto1, active compounds read low 0.97 | S. cerevisiae deletion strains, locus YMR129W, active compounds read low 0.979 | S. cerevisiae deletion strains, locus YMR205C, strain PFK2, active compounds read low 0.992 | S. cerevisiae deletion strains, locus YMR223W, strain ubp8, active compounds read low 1.02 | S. cerevisiae deletion strains, locus YMR231W, strain pep5, active compounds read low 0.983 | S. cerevisiae deletion strains, locus YMR263W, strain SAP30, active compounds read low 1.01 | S. cerevisiae deletion strains, locus YMR307W, strain GAS1, active compounds read low 1.04 | S. cerevisiae deletion strains, locus YNL067W, strain RPL9B, active compounds read low 1.01 | S. cerevisiae deletion strains, locus YNL071W, strain lat1, active compounds read low 0.96 | S. cerevisiae deletion strains, locus YNL128W, strain TEP1, active compounds read low 1.04 | S. cerevisiae deletion strains, locus YNL153C, strain GIM3, active compounds read low 1.01 | S. cerevisiae deletion strains, locus YNL175C, strain NOP13, active compounds read low 0.993 | S. cerevisiae deletion strains, locus YNL183C, strain NPR1, active compounds read low 0.906 | S. cerevisiae deletion strains, locus YNL197C, strain WHI3, active compounds read low 0.999 | S. cerevisiae deletion strains, locus YNL209W, strain ssb2, active compounds read low 0.969 | S. cerevisiae deletion strains, locus YNL224C, strain SQS1, active compounds read low 0.975 | S. cerevisiae deletion strains, locus YNL233W, strain BNI4, active compounds read low 1 | S. cerevisiae deletion strains, locus YNL248C, strain rpa49, active compounds read low 0.993 | S. cerevisiae deletion strains, locus YNL250W, strain rad50, active compounds read low 1.01 | S. cerevisiae deletion strains, locus YNL271C, strain bni1, active compounds read low 1.03 | S. cerevisiae deletion strains, locus YNL298W, strain CLA4, active compounds read low 1.02 | S. cerevisiae deletion strains, locus YNL307C, strain MCK1, active compounds read low 1.02 | S. cerevisiae deletion strains, locus YNL322C, strain KRE1 (second series), active compounds read low 0.982 | S. cerevisiae deletion strains, locus YNL322C, strain KRE1, active compounds read low 1.01 and 1.02 | S. cerevisiae deletion strains, locus YNR049C, strain mso1, active compounds read low 0.969 | S. cerevisiae deletion strains, locus YNR052C, strain pop2, active compounds read low 1.02 | S. cerevisiae deletion strains, locus YOL006C, strain TOP1, active compounds read low 0.992 | S. cerevisiae deletion strains, locus YOL012C, strain htz1 0.885 | S. cerevisiae deletion strains, locus YOL147C, strain pex11, active compounds read low 1.01 | S. cerevisiae deletion strains, locus YOR001W, strain rrp6, active compounds read low 0.98 | S. cerevisiae deletion strains, locus YOR061W, strain CKA2, active compounds read low 1.01 | S. cerevisiae deletion strains, locus YOR069W, strain VPS5, active compounds read low 1.01 | S. cerevisiae deletion strains, locus YOR070C, strain gyp1, active compounds read low 1.01 | S. cerevisiae deletion strains, locus YOR080W, strain dia2, active compounds read low 0.976 | S. cerevisiae deletion strains, locus YOR083W, strain WHI5 (second series), active compounds read low 1 | S. cerevisiae deletion strains, locus YOR083W, strain WHI5, active compounds read low 0.976 | S. cerevisiae deletion strains, locus YOR106W, strain vam3, active compounds read low 0.959 | S. cerevisiae deletion strains, locus YOR136W, strain idh2, active compounds read low 1.02 | S. cerevisiae deletion strains, locus YOR144C, strain elg1, active compounds read low 1.01 | S. cerevisiae deletion strains, locus YOR184W, strain ser1, active compounds read low 1.01 | S. cerevisiae deletion strains, locus YOR231W, strain MKK1, active compounds read low 0.977 | S. cerevisiae deletion strains, locus YOR265W, strain rbl2, active compounds read low 0.978 | S. cerevisiae deletion strains, locus YOR270C, strain vph1, active compounds read low 0.984 | S. cerevisiae deletion strains, locus YOR290C, strain snf2, active compounds read low 0.963 | S. cerevisiae deletion strains, locus YOR316C, strain cot1, active compounds read low 1.02 | S. cerevisiae deletion strains, locus YPL051W, strain arl3, active compounds read low 0.987 | S. cerevisiae deletion strains, locus YPL055C, strain LGE1, active compounds read low 0.988 and 1.06 | S. cerevisiae deletion strains, locus YPL078C, strain atp4, active compounds read low 0.97 | S. cerevisiae deletion strains, locus YPL106C, strain sse1, active compounds read low 1.01 | S. cerevisiae deletion strains, locus YPL240C, strain hsp82, active compounds read low 0.973 | S. cerevisiae deletion strains, locus YPL241C, strain CIN2, active compounds read low 1.01 | S. cerevisiae deletion strains, locus YPL256C, strain CLN2, active compounds read low 0.956 | S. cerevisiae deletion strains, locus YPR119W, strain clb2, active compounds read low 1.01 | S. cerevisiae deletion strains, locus YPR141C, strain kar3, active compounds read low 1.02 | S. cerevisiae deletion strains, locus YPR163C, strain tif3, active compounds read low 1.02 | S. cerevisiae deletion strains, locus YPR167C, strain met16, active compounds read low 1.02 | S. cerevisiae deletion strains, strain wtn01, active compounds read low 1.02 | S. cerevisiae strains, strain wild type, active compounds read low 1.01
